Values joined by “and” are separate entries in the source; they are usually repeats but may differ in a detail not shown here. Equal values may be shown once. Records with an inconclusive call do not appear. The source holds several records for some structures; these can differ, active in one and inactive in another. Active and inactive are the calls of the source. Rule for the calls: active = hit-call score of the fitted dose curve at least 0.9, where 1 is the maximum; inconclusive = response in the unintended direction; inactive = score below 0.9.
Each compound was assayed on zebrafish Estrogen Receptor (ER2b), gene 317733 (assay: ATG_zfER2b_XSP2: Attagene TRANS-FACTORIAL Multi-Species (XSP2) HepG2 Assay for zebrafish Estrogen Receptor (ER2b) (AID 2283823);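 note: fitted upward as reporter gain over DMSO so potency reflects activation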).
Experimental: ATG_XSP2_multi-species_TRANS is a cell-based, multiplexed assay created by modifying the existing Attagene TRANS-FACTORIAL system to include a panel of nuclear receptors from some or all the following species: human (Homo sapiens), mouse (Mus musculus), frog (Xenopus laevis), zebrafish (Danio rerio), chicken (Gallus gallus), and turtle (Chrysemys picta). The ECOTOX-FACTORIAL format uses HepG2, a human liver cell line, with measurements taken at 24 hours after chemical dosing in a 24-well plate. Xsp2 included 3 nM 6-alpha-fluorotestosterone and 1.5 nM norgestrel to stimulate the androgen receptor.ATG_zfER2b_XSP2 is one of 29 assay components measured or calculated from the ATG_XSP2_multi-species_TRANS assay. It is designed to make measurements of mRNA induction, a form of inducible reporter, as detected with fluorescence intensity signals by Reverse transcription polymerase chain reaction (RT-PCR) and Capillary electrophoresis technology.The assay endpoint ATG_zfER2b_XSP2 was analyzed in the positive analysis fitting direction relative to DMSO as the negative control and baseline of activity. Using a type of inducible reporter, measures of mRNA for gain-of-signal activity can be used to understand the reporter gene at the transcription factor-level as they relate to the gene ER. Furthermore, this assay endpoint can be referred to as a primary readout, because this assay has produced multiple assay endpoints where this one serves a reporter gene function. To generalize the intended target to other relatable targets, this assay endpoint is annotated to the nuclear receptor intended target family, where the subfamily is steroidal.
Human liver HepG2 cells are transiently transfected with multiple reporter transcription units (MRTUs) in 6-well plates using FuGene 6 reagent (Roche; 3 ml FuGene/1 mg DNA). The MRTU constructs are regulated by a cis-regulating element (promoter). […] A major difference between the CIS and TRANS system is that in CIS activities of endogenous TFs are measured, whereas the TRANS assay evaluates changes in activities of exogenous, chimeric NR-Gal4 proteins. […] At the end of 24 hour incubation, total RNA was isolated using TriZol reagent (Invitrogen). The isolated RNA is then reverse-transcribed using oligo(dT) primer and Mo-MLV reverse transcriptase (Invitrogen) with DNAse I (Ambion) treatment for 30 min. The one-tenth of the produced cDNA was amplified by PCR using Taq DNA polymerase (Invitrogen) and two reporter sequence-specific primers. The PCR products were fluorescently labeled by primer extension with 6-arboxyfluorescein (6-FAM) 5'-labeled reporter sequence-specific primer (2 min at 95 C, 20 s at 68 C and 10 min at 72 C) and these products were digested with 5U of HpaI (New England Biolabs) for 2h at 37 C. The fragments were purified using Qiaquick PCR columns (Qiagen), analyzed on an ABI 3130xL genetic analyzer (Applied Biosystems) with peak positions identified by using a set of X-rhodamine (ROX)-labeled MapMarker1000 molecular weight standards (BioVentures). The raw capillary electrophoresis data was processed using Attagraph software (Attagene).

| SMILES | outcome | AC50 |
| --- | --- | --- |
| CC(C)NC(=O)N1CC(=O)N(c2cc(Cl)cc(Cl)c2)C1=O | inactive |  |
| CC1(C)CCC(=Cc2ccc(Cl)cc2)C1(O)Cn1cncn1 (stereo unspecified) |  | 115 µM (active) |
| C=C(C)CN(CC)c1c([N+](=O)[O-])cc(C(F)(F)F)cc1[N+](=O)[O-] |  | 33.3 µM (active) and 38 µM (active) |
| CCN(CC)C(=O)C(C)Oc1cccc2ccccc12 (stereo unspecified) |  | 65.7 µM (active) |
| Cc1c(COC(=O)[C@@H]2[C@H](/C=C(\Cl)C(F)(F)F)C2(C)C)cccc1-c1ccccc1 |  | 100 µM (active) |
| COP(=S)(OC)Oc1ccc([N+](=O)[O-])c(C)c1 |  | 54.5 µM (active) |
| CC1(C)C(C=C(Cl)Cl)C1C(=O)OC(C#N)c1cccc(Oc2ccccc2)c1 (stereo unspecified) |  | 100 µM (active) |
| COP(=S)(OC)SCn1nnc2ccccc2c1=O | inactive | 132 µM (active) |
| CSC(=O)c1c(C(F)F)nc(C(F)(F)F)c(C(=O)SC)c1CC(C)C |  | 15.7 µM (active) |
| N#Cc1c[nH]cc1-c1cccc2c1OC(F)(F)O2 |  | 23.2 µM (active) and 17.5 µM (active) |
